Experimental data taken from PubChem BioAssay (Tox21).
Inconclusive results are not listed. Active and inactive are the calls of the source. Unless noted, calls follow the shape of the full dose curve.

Experiments:
[1] = Nuclear factor erythroid 2-related factor 2/antioxidant responsive element (Nrf2/ARE) small molecule agonists: qHTS cell viability counter screen in human keratinocytes (AID 1919968; active = well fitted curve in the direction sought with a large enough effect in the repeat runs; an effect the other way counts as inactive or inconclusive; also: nearly all actives have a fitted effect of over 55% in size; also: potency is read from the fitted curve at half-maximal effect)
Outline: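 Seed 1,500 KeratinoSens cells per well, then incubate 5 h at 37 C/5% CO2. Add compounds in DMSO and incubate 23 h. Add CellTiter-Fluor, wait 1 h and read fluorescence.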

[2] = Nuclear factor erythroid 2-related factor 2/antioxidant responsive element (Nrf2/ARE) small molecule agonists: luciferase reporter gene qHTS assay in human keratinocytes (AID 1919969); also: nearly all actives have a fitted effect of over 35% in size
[3] = target: Gonadotropin-releasing hormone receptor (Homo sapiens) (UniProt P30968); experiment: Human gonadotropin-releasing hormone receptor (GnRHR) small molecule agonists, calcium flux assay in GnRHR-HEK293 cells (AID 1920063); also: nearly all actives have a fitted effect of over 35% in size
Gonadotropin-releasing hormone receptor (Homo sapiens), sequence (P30968 whole entry, looked up): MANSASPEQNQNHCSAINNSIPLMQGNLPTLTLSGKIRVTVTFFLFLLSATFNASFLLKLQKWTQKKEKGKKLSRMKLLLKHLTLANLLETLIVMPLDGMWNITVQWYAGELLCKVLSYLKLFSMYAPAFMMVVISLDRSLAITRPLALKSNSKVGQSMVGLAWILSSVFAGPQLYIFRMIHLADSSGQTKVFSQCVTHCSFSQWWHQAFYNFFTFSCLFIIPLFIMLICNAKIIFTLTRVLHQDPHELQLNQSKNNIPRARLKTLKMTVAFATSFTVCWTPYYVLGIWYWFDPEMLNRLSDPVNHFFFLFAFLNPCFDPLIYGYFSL
Outline: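 Cells: HEK293 stably expressing human GnRHR. Steps: overnight (18 h) culture, 1 h calcium dye loading at 37 C, compound addition, kinetic fluorescence read at 480/540 nm. Each compound tested at 15 concentrations in triplicate.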

[4] = target: KiSS-1 receptor (Homo sapiens) (UniProt Q969F8); experiment: Human kisspeptin (KISS1R) small molecule agonists, calcium flux assay in KISS1R-HEK293 cells (AID 1920064; active = well fitted curve in the direction sought with a large enough effect in the repeat runs; an effect the other way counts as inactive or inconclusive)
KiSS-1 receptor (Homo sapiens), sequence (Q969F8 whole entry, looked up): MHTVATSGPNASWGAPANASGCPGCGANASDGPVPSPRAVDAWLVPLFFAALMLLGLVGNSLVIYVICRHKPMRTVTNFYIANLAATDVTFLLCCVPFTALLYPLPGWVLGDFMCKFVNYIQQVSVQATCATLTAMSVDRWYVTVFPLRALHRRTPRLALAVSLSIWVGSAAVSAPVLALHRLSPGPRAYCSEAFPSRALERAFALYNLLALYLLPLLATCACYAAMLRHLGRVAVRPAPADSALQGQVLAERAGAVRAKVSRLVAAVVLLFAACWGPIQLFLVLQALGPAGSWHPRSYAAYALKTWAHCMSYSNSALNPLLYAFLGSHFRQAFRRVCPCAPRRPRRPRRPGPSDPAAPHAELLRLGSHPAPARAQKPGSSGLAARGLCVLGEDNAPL
Outline: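 Cells plated and incubated 18 h; dye added, 1 h at 37 C; compounds in DMSO pinned in; signal read at 480/540 nm every second for 3 min. Each compound tested at 15 concentrations in triplicate.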

[5] = p53 small molecule agonists, cell-based qHTS assay with human liver microsomes (AID 1963577)
Outline: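 Cells carrying a p53-responsive bla reporter were rested 5 h (37 C, 5% CO2) before compound transfer. Human liver microsomes plus NADPH, 0.5 mg/mL final apiece, supplied metabolism during the 16 h 37 C exposure.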

[6] = p53 small molecule agonists, cell-based qHTS assay with rat liver microsomes (AID 1963578)
Outline: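 Fluorescence from a beta-lactamase reporter under a p53 response element was measured after cells had been incubated 16 h at 37 C with test compound and rat liver microsomes plus NADPH (0.5 mg/mL final each).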

[7] = p53 small molecule agonists, cell-based qHTS assay with human liver microsomes: qHTS cell viability counter screen (AID 1963579); also: nearly all actives have a fitted effect of over 45% in size
Outline: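 Seed p53RE-bla cells at 4,000 per well; incubate 5 h at 37 C; add compound, human liver microsomes and NADPH; incubate 16 h at 37 C; add CellTiter-Glo; after 30 min at room temperature, read luminescence.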

[8] = p53 small molecule agonists, cell-based qHTS assay with rat liver microsomes: qHTS cell viability counter screen (AID 1963580); also: nearly all actives have a fitted effect of over 45% in size
Outline: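 HCT-116 p53RE-bla, 4,000 cells/well, 5 h pre-incubation; cpd + rat liver microsomes 0.5 mg/mL + NADPH 0.5 mg/mL (final); 16 h, 37 C; CellTiter-Glo, 30 min RT; luminescence.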

[9] = p53 small molecule agonists, cell-based qHTS assay: qHTS cell viability counter screen (AID 1963581); also: nearly all actives have a fitted effect of over 45% in size
Outline: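 Cells: HCT-116 with p53 response element-driven beta-lactamase. Treatment: 16 h, 37 C, compounds in DMSO. Read: CellTiter-Glo luminescence after 30 min RT.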

[10] = p53 small molecule agonists, cell-based qHTS assay (AID 1963582; active = well fitted activation curve with a large enough effect in the signal ratio in the repeat runs, not every such curve was filed as active; the % refers to the signal ratio)
Outline: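 Quantitative HTS in p53RE-bla cells: after a 5 h settling period, compounds delivered in DMSO were left on cells for 16 h at 37 C, and reporter induction was measured as fluorescence following 2 h substrate loading.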

[11] = target: 5-hydroxytryptamine receptor 2A (Homo sapiens) (UniProt P28223); experiment: 5-hydroxytryptamine receptor 2A (HTR2A) small molecule agonists, cell-based qHTS assay (AID 1963587); also: nearly all actives have a fitted effect of over 30% in size
5-hydroxytryptamine receptor 2A (Homo sapiens), sequence (P28223 whole entry, looked up): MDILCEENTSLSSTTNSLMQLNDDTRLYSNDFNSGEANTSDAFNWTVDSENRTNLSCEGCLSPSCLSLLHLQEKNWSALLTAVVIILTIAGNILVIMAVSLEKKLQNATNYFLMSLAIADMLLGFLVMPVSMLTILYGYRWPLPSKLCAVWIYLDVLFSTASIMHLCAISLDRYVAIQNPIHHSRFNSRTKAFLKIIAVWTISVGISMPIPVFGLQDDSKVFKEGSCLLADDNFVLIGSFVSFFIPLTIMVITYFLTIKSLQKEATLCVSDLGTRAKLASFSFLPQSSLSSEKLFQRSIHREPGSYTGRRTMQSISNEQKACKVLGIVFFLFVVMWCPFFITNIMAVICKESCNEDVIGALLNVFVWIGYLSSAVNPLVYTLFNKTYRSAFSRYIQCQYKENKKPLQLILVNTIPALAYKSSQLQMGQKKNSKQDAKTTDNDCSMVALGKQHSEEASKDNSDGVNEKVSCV
Outline: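 Kinetic calcium-flux fluorescence (2 min, 1 sec intervals) after compound addition in agonist mode. HTR2A-CHO cells were cultured 18 h, then dye-loaded 1 h at 37 C.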

[12] = target: Muscarinic acetylcholine receptor M1 (Homo sapiens) (UniProt P11229); experiment: Cholinergic receptor muscarinic 1 (CHRM1) small molecule antagonists, cell-based qHTS assay (AID 1963588); also: nearly all actives have a fitted effect of over 40% in size
Muscarinic acetylcholine receptor M1 (Homo sapiens), sequence (P11229 whole entry, looked up): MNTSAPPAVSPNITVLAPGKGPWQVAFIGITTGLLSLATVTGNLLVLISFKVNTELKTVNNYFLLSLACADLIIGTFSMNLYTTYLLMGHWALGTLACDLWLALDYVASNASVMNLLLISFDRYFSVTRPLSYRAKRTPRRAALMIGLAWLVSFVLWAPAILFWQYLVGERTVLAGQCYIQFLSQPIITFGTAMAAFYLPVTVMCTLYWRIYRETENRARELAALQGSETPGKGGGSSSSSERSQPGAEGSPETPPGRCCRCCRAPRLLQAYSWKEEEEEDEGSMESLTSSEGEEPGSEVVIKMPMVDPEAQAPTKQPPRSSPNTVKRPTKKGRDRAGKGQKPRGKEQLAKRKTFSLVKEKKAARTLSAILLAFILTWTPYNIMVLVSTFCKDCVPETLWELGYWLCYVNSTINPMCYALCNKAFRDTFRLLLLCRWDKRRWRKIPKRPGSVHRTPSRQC
Outline: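 CHRM1-CHO calcium-flux assay, antagonist mode. Cells were seeded 18 h, dye-loaded 1 h at 37 C and given compound for 5 min at RT, then acetylcholine was added at 50nM. FDSS fluorescence was read 3 min; 15 concentrations, three runs.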

[13] = target: Muscarinic acetylcholine receptor M1 (Homo sapiens) (UniProt P11229); experiment: Cholinergic receptor muscarinic 1 (CHRM1) small molecule agonists, cell-based qHTS assay (AID 1963589); also: nearly all actives have a fitted effect of over 35% in size
Outline: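 Agonist-mode qHTS in CHO cells stably carrying human muscarinic M1. Intracellular calcium is tracked by fluorescence every second after compound transfer; each compound runs at 15 concentrations in three independent runs.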

[14] = cAMP Responsive Elements (CRE) small molecule agonists, cell-based qHTS assay (AID 1963590)
Outline: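 Agonist mode qHTS in CRE-bla HEK 293T cells: compounds dosed from DMSO for 3 h at 37 C/5% CO2, followed by LiveBLAzer B/G FRET substrate for 2 h at room temperature.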

[15] = cAMP Responsive Elements (CRE) small molecule antagonists, cell-based qHTS assay (AID 1963591; active = well fitted inhibition curve with a large enough effect in the signal ratio in the repeat runs, not every such curve was filed as active; the % refers to the signal ratio)
Outline: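 Antagonist mode: test compounds are co-incubated with the adenylyl cyclase activator NKH477 (0.25 uM final) on CRE-bla HEK293T cells for 3 h at 37 °C, followed by LiveBLAzer substrate loading.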

[16] = target: Beta-2 adrenergic receptor (Homo sapiens) (UniProt P07550); experiment: Adrenergic beta2 receptor (ADRB2) small molecule antagonists, cell-based qHTS assay (AID 1963592); also: series mostly up to about 92 µM; nearly all actives have a fitted effect of over 50% in size
Beta-2 adrenergic receptor (Homo sapiens), sequence (P07550 whole entry, looked up): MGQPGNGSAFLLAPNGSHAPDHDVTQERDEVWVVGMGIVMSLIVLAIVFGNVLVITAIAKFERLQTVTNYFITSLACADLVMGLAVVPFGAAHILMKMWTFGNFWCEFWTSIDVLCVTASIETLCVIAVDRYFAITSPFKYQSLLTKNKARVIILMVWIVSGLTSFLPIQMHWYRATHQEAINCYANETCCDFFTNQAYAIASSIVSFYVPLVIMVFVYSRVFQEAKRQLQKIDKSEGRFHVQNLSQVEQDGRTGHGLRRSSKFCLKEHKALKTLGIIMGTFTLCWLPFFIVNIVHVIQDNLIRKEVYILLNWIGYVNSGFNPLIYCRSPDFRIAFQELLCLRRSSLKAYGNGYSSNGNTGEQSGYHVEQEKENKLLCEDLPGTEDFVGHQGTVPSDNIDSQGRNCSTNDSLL
Outline: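 Cells (CHO, stable ADRB2 overexpression) incubated 18-20hr at 37C; compounds added from DMSO; agonist mix (1nM isoproterenol, 100uM IBMX, 25uM Ro-20-1724) added; 0.5hr RT; d2-cAMP and anti-cAMP-cryptate added; 1hr RT; 665/615 nm read.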

[17] = target: Beta-2 adrenergic receptor (Homo sapiens) (UniProt P07550); experiment: Adrenergic beta2 receptor (ADRB2) small molecule agonists, cell-based qHTS assay (AID 1963593);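 also: CHO cells stably overexpressing human ADRB2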
Outline: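 CHO cells stably over-expressing ADRB2 were plated overnight at 37C, then dosed with compounds plus a stimulation mix containing 100uM IBMX and 25uM Ro-20-1724 for 0.5hr at room temperature. cAMP was measured by HTRF competition, 1hr.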

[18] = target: D(2) dopamine receptor (Homo sapiens) (UniProt P14416); experiment: Dopamine D2 receptor (DRD2) small molecule agonists, cell-based qHTS assay (AID 1963594); also: nearly all actives have a fitted effect of over 35% in size
D(2) dopamine receptor (Homo sapiens), sequence (P14416 whole entry, looked up): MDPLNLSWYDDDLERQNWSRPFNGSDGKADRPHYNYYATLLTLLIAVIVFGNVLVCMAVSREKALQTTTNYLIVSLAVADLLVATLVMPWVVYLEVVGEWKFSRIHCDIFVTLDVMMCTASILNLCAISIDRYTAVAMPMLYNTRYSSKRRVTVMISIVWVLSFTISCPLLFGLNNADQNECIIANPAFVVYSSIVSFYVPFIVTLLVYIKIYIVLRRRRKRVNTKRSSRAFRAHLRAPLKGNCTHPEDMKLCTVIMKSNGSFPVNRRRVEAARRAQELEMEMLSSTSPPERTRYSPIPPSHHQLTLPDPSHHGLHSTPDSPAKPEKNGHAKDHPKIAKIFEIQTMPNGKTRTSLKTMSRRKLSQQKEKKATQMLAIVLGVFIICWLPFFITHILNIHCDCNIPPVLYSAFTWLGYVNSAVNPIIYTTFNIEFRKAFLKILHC
Outline: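 cAMP accumulation in DRD2-HEK293 cells measured by HTRF after 1 h detection; compounds added 10 min before NKH477 (200nM […]) forskolin-analogue stimulation, 30 min at room temperature, with Ro20-1724 present at 0.1 mM final.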

[19] = target: D(2) dopamine receptor (Homo sapiens) (UniProt P14416); experiment: Dopamine D2 receptor (DRD2) small molecule antagonists, cell-based qHTS assay (AID 1963595; active = well fitted inhibition curve with a large enough effect in the signal ratio in the repeat runs, with a control signal flat; the % refers to the signal ratio)
Outline: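 HTRF cAMP read-out at 665 and 620 nm emission (340 nm excitation). Antagonist mode: compounds were tested against 12 nM quinpirole in DRD2-HEK293 cells, with 200 nM NKH477 raising cAMP and 0.1 mM Ro20-1724 blocking its breakdown.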

[20] = target: 5-hydroxytryptamine receptor 2A (Homo sapiens) (UniProt P28223); experiment: 5-hydroxytryptamine receptor 2A (HTR2A) small molecule antagonists, cell-based qHTS assay (AID 1963586); also: nearly all actives have a fitted effect of over 45% in size
Outline: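 Antagonist-mode intracellular calcium assay: DOI (4 nM) added after 5 min compound pre-incubation at room temperature to dye-loaded HTR2A-CHO cells. Fluorescence followed for 3 min, sampled every second.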

Measured: Potency

Nc1ccc(S(=O)(=O)Nc2ccccn2)cc1
not listed: [20]
inactive: all other assays above

OCCCO
not listed: [12]
inactive: all other assays above

CCCCCCCCCCCCCCCC[N+](C)(C)CCN(Cc1ccc(OC)cc1)c1ncccn1
active: [1] 26.6 µM
not listed: [14] | [15] | [16] | [17] | [18] | [19] | [20]
inactive: all other assays above

O=C(O)C1CCC1
not listed: [16] | [19] | [20]
inactive: all other assays above
